# From PubChem BioAssay AID1159580 (chemical genetic matrix, 2015)
# In all, about 5,500 compounds went through this assay and about 2,000 (36%) were called active. Another 18% or so got no clear call; they are omitted. The list shows a part of the results. Values without a mark were called inactive. No stated cut-off is given here; in the data, active means normalized growth mostly below about 0.91 (no sharp cut-off); inconclusive means no clear call, values can overlap the other calls; inactive means mostly above about 0.92.
# Experiment: chemical genetic growth profiling, strain panel (AID 1159580);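 further: tested at 20 µM; growth read once vehicle control cultures reached saturation at 30 °C; 1 = growth at the plate median or of vehicle wells; lower values mean less growth of the strain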
# Settings: growth OD
smiles,measurement,setting,value
Nc1ncnc2c1ncn2C1O[C@H](COP(=O)(O)O)[C@@H](O)[C@H]1O (some centres not stated),normalized growth,"S. cerevisiae deletion strains, locus YJR075W, strain HOC1, hits give low values",1.04
same,normalized growth,"S. cerevisiae deletion strains, locus YKL009W, strain mrt4, hits give low values",1.02
same,normalized growth,"S. cerevisiae deletion strains, locus YKL068W, hits give low values",0.993
same,normalized growth,"S. cerevisiae deletion strains, locus YKL085W, strain MDH1 (second series), hits give low values",1
same,normalized growth,"S. cerevisiae deletion strains, locus YKL085W, strain MDH1, hits give low values",1
same,normalized growth,"S. cerevisiae deletion strains, locus YKL160W, strain elf1, hits give low values",1
same,normalized growth,"S. cerevisiae deletion strains, locus YKL190W, strain CNB1, hits give low values",1.01
same,normalized growth,"S. cerevisiae deletion strains, locus YKR001C, strain vps1, hits give low values",0.581 (active)
same,normalized growth,"S. cerevisiae deletion strains, locus YKR026C, strain gcn3, hits give low values",1
same,normalized growth,"S. cerevisiae deletion strains, locus YKR091W, strain srl3, hits give low values",0.995
same,normalized growth,"S. cerevisiae deletion strains, locus YLL001W, strain dnm1, hits give low values",1.03
same,normalized growth,"S. cerevisiae deletion strains, locus YLL026W, hits give low values",1.01
same,normalized growth,"S. cerevisiae deletion strains, locus YLL041C, strain sdh2, hits give low values",0.981
same,normalized growth,"S. cerevisiae deletion strains, locus YLR027C, strain aat2, hits give low values",1.02
same,normalized growth,"S. cerevisiae deletion strains, locus YLR039C, strain RIC1, hits give low values",1.04
same,normalized growth,"S. cerevisiae deletion strains, locus YLR058C, strain SHM2, hits give low values",1.02
same,normalized growth,"S. cerevisiae deletion strains, locus YLR102C, strain apc9, hits give low values",0.962
same,normalized growth,"S. cerevisiae deletion strains, locus YLR113W, strain HOG1, hits give low values",1
same,normalized growth,"S. cerevisiae deletion strains, locus YLR221C, strain rsa3, hits give low values",0.969
same,normalized growth,"S. cerevisiae deletion strains, locus YLR258W, strain gsy2, hits give low values",0.987
same,normalized growth,"S. cerevisiae deletion strains, locus YLR262C, strain YPT6 (second series), hits give low values",1.03
same,normalized growth,"S. cerevisiae deletion strains, locus YLR262C, strain YPT6, hits give low values",1.02
same,normalized growth,"S. cerevisiae deletion strains, locus YLR268W, strain sec22, hits give low values",0.627 (active)
same,normalized growth,"S. cerevisiae deletion strains, locus YLR320W, strain mms22, hits give low values",0.983
same,normalized growth,"S. cerevisiae deletion strains, locus YLR330W, strain CHS5, hits give low values",1.01
same,normalized growth,"S. cerevisiae deletion strains, locus YLR342W, strain FKS1 (second series), hits give low values",1.04
same,normalized growth,"S. cerevisiae deletion strains, locus YLR342W, strain FKS1, hits give low values",1.02
same,normalized growth,"S. cerevisiae deletion strains, locus YLR357W, strain rsc2, hits give low values",1.02
same,normalized growth,"S. cerevisiae deletion strains, locus YLR370C, strain arc18, hits give low values",1.01
same,normalized growth,"S. cerevisiae deletion strains, locus YLR371W, strain rom2, hits give low values",0.986
same,normalized growth,"S. cerevisiae deletion strains, locus YLR384C, strain iki3, hits give low values",1
same,normalized growth,"S. cerevisiae deletion strains, locus YLR418C, strain cdc73, hits give low values",0.471 (active)
same,normalized growth,"S. cerevisiae deletion strains, locus YML016C, strain PPZ1, hits give low values",1.01
same,normalized growth,"S. cerevisiae deletion strains, locus YML032C, strain rad52, hits give low values",0.417 (active)
same,normalized growth,"S. cerevisiae deletion strains, locus YML120C, strain ndi1, hits give low values",1.01
same,normalized growth,"S. cerevisiae deletion strains, locus YML124C, strain tub3, hits give low values",0.829 (active)
same,normalized growth,"S. cerevisiae deletion strains, locus YMR058W, strain fet3, hits give low values",1.01
same,normalized growth,"S. cerevisiae deletion strains, locus YMR078C, strain ctf18, hits give low values",0.838 (active)
same,normalized growth,"S. cerevisiae deletion strains, locus YMR125W, strain sto1, hits give low values",0.987
same,normalized growth,"S. cerevisiae deletion strains, locus YMR129W, hits give low values",0.994
same,normalized growth,"S. cerevisiae deletion strains, locus YMR205C, strain PFK2, hits give low values",1.02
same,normalized growth,"S. cerevisiae deletion strains, locus YMR223W, strain ubp8, hits give low values",0.81 (active)
same,normalized growth,"S. cerevisiae deletion strains, locus YMR231W, strain pep5, hits give low values",0.999
same,normalized growth,"S. cerevisiae deletion strains, locus YMR263W, strain SAP30, hits give low values",1.01
same,normalized growth,"S. cerevisiae deletion strains, locus YMR307W, strain GAS1, hits give low values",0.974
same,normalized growth,"S. cerevisiae deletion strains, locus YNL067W, strain RPL9B, hits give low values",1.02
same,normalized growth,"S. cerevisiae deletion strains, locus YNL071W, strain lat1, hits give low values",0.998
same,normalized growth,"S. cerevisiae deletion strains, locus YNL128W, strain TEP1, hits give low values",1.02
same,normalized growth,"S. cerevisiae deletion strains, locus YNL153C, strain GIM3, hits give low values",1.01
same,normalized growth,"S. cerevisiae deletion strains, locus YNL183C, strain NPR1, hits give low values",0.97
same,normalized growth,"S. cerevisiae deletion strains, locus YNL209W, strain ssb2, hits give low values",0.998
same,normalized growth,"S. cerevisiae deletion strains, locus YNL233W, strain BNI4, hits give low values",1.01
same,normalized growth,"S. cerevisiae deletion strains, locus YNL248C, strain rpa49, hits give low values",0.977
same,normalized growth,"S. cerevisiae deletion strains, locus YNL250W, strain rad50, hits give low values",1
same,normalized growth,"S. cerevisiae deletion strains, locus YNL271C, strain bni1, hits give low values",0.895 (active)
same,normalized growth,"S. cerevisiae deletion strains, locus YNL298W, strain CLA4, hits give low values",0.918
same,normalized growth,"S. cerevisiae deletion strains, locus YNL307C, strain MCK1, hits give low values",0.847 (active)
same,normalized growth,"S. cerevisiae deletion strains, locus YNL322C, strain KRE1 (second series), hits give low values",0.991
same,normalized growth,"S. cerevisiae deletion strains, locus YNL322C, strain KRE1, hits give low values",1.01
same,normalized growth,"S. cerevisiae deletion strains, locus YNR049C, strain mso1, hits give low values",0.994
same,normalized growth,"S. cerevisiae deletion strains, locus YNR052C, strain pop2, hits give low values",0.476 (active)
same,normalized growth,"S. cerevisiae deletion strains, locus YOL006C, strain TOP1, hits give low values",1.04
same,normalized growth,"S. cerevisiae deletion strains, locus YOL012C, strain htz1",0.221
same,normalized growth,"S. cerevisiae deletion strains, locus YOL147C, strain pex11, hits give low values",0.516 (active)
same,normalized growth,"S. cerevisiae deletion strains, locus YOR001W, strain rrp6, hits give low values",1.02
same,normalized growth,"S. cerevisiae deletion strains, locus YOR061W, strain CKA2, hits give low values",1.01
same,normalized growth,"S. cerevisiae deletion strains, locus YOR069W, strain VPS5, hits give low values",1.01
same,normalized growth,"S. cerevisiae deletion strains, locus YOR070C, strain gyp1, hits give low values",0.995
same,normalized growth,"S. cerevisiae deletion strains, locus YOR080W, strain dia2, hits give low values",1
same,normalized growth,"S. cerevisiae deletion strains, locus YOR083W, strain WHI5, hits give low values",0.988
same,normalized growth,"S. cerevisiae deletion strains, locus YOR106W, strain vam3, hits give low values",1.03
same,normalized growth,"S. cerevisiae deletion strains, locus YOR136W, strain idh2, hits give low values",0.953
same,normalized growth,"S. cerevisiae deletion strains, locus YOR144C, strain elg1, hits give low values",0.645 (active)
same,normalized growth,"S. cerevisiae deletion strains, locus YOR184W, strain ser1, hits give low values",0.636 (active)
same,normalized growth,"S. cerevisiae deletion strains, locus YOR231W, strain MKK1, hits give low values",1.01
same,normalized growth,"S. cerevisiae deletion strains, locus YOR265W, strain rbl2, hits give low values",1
same,normalized growth,"S. cerevisiae deletion strains, locus YOR270C, strain vph1, hits give low values",0.996
same,normalized growth,"S. cerevisiae deletion strains, locus YOR290C, strain snf2, hits give low values",0.972
same,normalized growth,"S. cerevisiae deletion strains, locus YOR316C, strain cot1, hits give low values",0.969
same,normalized growth,"S. cerevisiae deletion strains, locus YPL051W, strain arl3, hits give low values",1.01
same,normalized growth,"S. cerevisiae deletion strains, locus YPL055C, strain LGE1, hits give low values",1.07
same,normalized growth,"S. cerevisiae deletion strains, locus YPL078C, strain atp4, hits give low values",1.03
same,normalized growth,"S. cerevisiae deletion strains, locus YPL106C, strain sse1, hits give low values",0.997
same,normalized growth,"S. cerevisiae deletion strains, locus YPL240C, strain hsp82, hits give low values",0.998
same,normalized growth,"S. cerevisiae deletion strains, locus YPL241C, strain CIN2, hits give low values",1.01
same,normalized growth,"S. cerevisiae deletion strains, locus YPL256C, strain CLN2, hits give low values",0.995
same,normalized growth,"S. cerevisiae deletion strains, locus YPR119W, strain clb2, hits give low values",0.935
same,normalized growth,"S. cerevisiae deletion strains, locus YPR141C, strain kar3, hits give low values",0.995
same,normalized growth,"S. cerevisiae deletion strains, locus YPR163C, strain tif3, hits give low values",0.725 (active)
same,normalized growth,"S. cerevisiae deletion strains, locus YPR167C, strain met16, hits give low values",0.858 (active)
same,normalized growth,"S. cerevisiae deletion strains, strain wtn01, hits give low values",0.866 (active)
same,normalized growth,"S. cerevisiae strains, strain wild type, hits give low values",1.02
